Source: PubChem BioAssay (National Center for Advancing Translational Sciences (NCATS))
Sampled rows, rich in hits. Any-hit rate of the full collection: about 0.92%.
RECQ1 inh-1: blocks DNA unwinding by human RECQ1; Potency, µM (top dose mostly 57.3 µM), for inactives: at the top dose activity, negative = inhibition, actives largely listed as inhibitors; P46063; RECQ1 DNA unwinding, red fluorescence kinetic read; AID 2549; hit rate 0.54% among 240,000;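 also: plate controls were vehicle for no effect and no enzyme for full effect; nearly all actives have a fitted effect of over 30% in size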
Target sequence (P46063 whole entry, looked up): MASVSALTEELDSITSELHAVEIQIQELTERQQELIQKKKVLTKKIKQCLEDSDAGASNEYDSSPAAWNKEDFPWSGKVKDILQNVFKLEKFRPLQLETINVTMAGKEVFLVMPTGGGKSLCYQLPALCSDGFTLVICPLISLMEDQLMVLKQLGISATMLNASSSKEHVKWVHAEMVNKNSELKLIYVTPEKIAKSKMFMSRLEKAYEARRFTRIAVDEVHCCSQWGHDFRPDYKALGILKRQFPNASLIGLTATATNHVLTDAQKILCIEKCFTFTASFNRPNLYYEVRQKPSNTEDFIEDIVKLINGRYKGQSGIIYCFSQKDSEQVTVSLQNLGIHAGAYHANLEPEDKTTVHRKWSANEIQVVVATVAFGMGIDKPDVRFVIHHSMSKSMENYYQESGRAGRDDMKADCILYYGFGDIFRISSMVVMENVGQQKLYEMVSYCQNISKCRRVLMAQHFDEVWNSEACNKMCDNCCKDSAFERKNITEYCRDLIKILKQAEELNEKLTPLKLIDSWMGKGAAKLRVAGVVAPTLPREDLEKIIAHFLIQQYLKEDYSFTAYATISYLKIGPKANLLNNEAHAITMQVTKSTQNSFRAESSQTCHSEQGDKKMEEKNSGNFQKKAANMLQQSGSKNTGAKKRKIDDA
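RECQ1T1 50 nM; forked duplex (20 bp + 30-nt ss tails) 200 nM, ATP 2 mM final; pH 8.0, 2 mM MgCl2, 2.5 ug/ml poly(dI-dC); 15 min compound preincubation; discontinuous kinetic read over 2 h at RT.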
WRN helicase inh-1: inhibitors of human WRN helicase. AID 651768. WRN helicase unwinding, fluorescent forked duplex, kinetic. hit rate 0.46% among 360,000. Potency, µM (series often up to 114 µM), inactives show at the highest dose activity change, negative = inhibition, actives largely listed as inhibitors. Q14191; also: % is scaled to controls: 0 for no effect and ±100 for the full control effect; nearly all actives have a fitted effect of over 55% in size
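Fluorescence dequenching readout, ex 525 nm/em 598 nm, kinetic mode: forked duplex DNA (100 nM final) with adjacent fluorophore and quencher unwound by WRN (20 nM final) with 2 mM ATP. Compound preincubation 15 min, room temperature.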
L3MBTL1 inh-1: inhibitors of human L3MBTL1; AlphaScreen L3MBTL1–H3K9me1 peptide binding; hit rate 0.66% among 230,000; Potency, µM (series often up to 57.1 µM), inactives show at the highest dose activity, negative = inhibition, hits mostly inhibitors; AID 485360; also: % is scaled to controls: 0 for no effect and ±100 for the full control effect; nearly all actives have a fitted effect of over 60% in size
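AlphaScreen assay: L3MBTL1 (50 nM final) was preincubated 30 min at room temperature with biotinylated H3(1-15)K9me1 peptide (75 nM final), then 30 min with library compounds; streptavidin donor and nickel chelate acceptor beads (10 ug/mL final) added, 30 min dark.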
BLM helicase inh-1: blocks DNA unwinding by human BLM helicase; P54132; recombinant BLM DNA unwinding, fluorescence dequenching; Potency, µM (doses to about 56.1 µM), for the others: top-dose activity change, negative = inhibition, actives largely listed as inhibitors; hit rate 0.2% among 350,000; AID 2528;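 also: plate controls were vehicle for no effect and no enzyme for full effect; nearly all actives have a fitted effect of over 35% in size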
APE1 inh-1: APE1 (human) endonuclease inhibition. recombinant APE1, TAMRA/BHQ-2 abasic DNA cleavage fluorescence. Potency, µM (highest dose often 65.8 µM), for the others: at the highest dose activity change, negative = inhibition, usual class: inhibitors. hit rate 0.35% among 350,000. AID 2517;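 also: plate controls were vehicle for no effect and reference inhibitor for full effect; nearly all actives have a fitted effect of over 55% in size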
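Kinetic fluorescence read (525 ex/598 em nm, three reads 60 s apart) of AP-site incision; signal = third minus first read. Enzyme 0.75 nM, dual-labelled THF duplex 50 nM, compound preincubation 15 min RT.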
DNA dye displace: DNA dye displacement counter-screen activity; shares compounds with APE1 inh-1; DNA fluorescent dye displacement counterscreen, fluorescence; Potency, µM (top dose mostly 28.5 µM), for the others: at the top dose activity change, negative = inhibition, hits mostly inhibitors; hit rate 7% among 480;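 also: loss of thiazole orange fluorescence as the dye is displaced from duplex DNA; 0% = ThO with dsDNA and no compound and -100% = ThO without dsDNA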
Endo IV inh: Endo IV (E. coli) inhibition counter-screen; shares compounds with APE1 inh-1; E. coli Endo IV, fluorogenic AP-site DNA cleavage; Potency, µM (highest dose often 27.1 µM), inactives show at the top dose activity change, negative = inhibition, hits mostly inhibitors; hit rate 4% among 560; AID 2565;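 also: plate controls were uninhibited enzyme wells for no effect and no enzyme buffer wells for full effect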
APE1 inh-2: APE1 (human) endonuclease inhibition, confirmation; shares compounds with APE1 inh-1; purified APE1, fluorogenic abasic-site DNA cleavage; Potency, µM (doses to about 57.1 µM), for the others: at the highest dose activity change, negative = inhibition, most hits filed as inhibitors; hit rate 44% among 750; also: % is scaled to controls: 0 for no effect and ±100 for the full control effect; nearly all actives have a fitted effect of over 30% in size
APE1 FP: displaces DNA from human APE1 in FP assay. hit rate 7% among 480. APE1 binding to TAMRA-labelled double-stranded DNA, fluorescence polarization displacement. shares compounds with APE1 inh-1. Potency, µM (series often up to 28.5 µM), without a hit: top-dose activity, negative = inhibition, hits mostly inhibitors; also: % is scaled to controls: 0 for no effect and ±100 for the full control effect
BLM inh: BLM (human) helicase inhibition, confirmation; Potency, µM, for inactives: max response, negative = inhibition, hits mostly inhibitors; AID 2585; shares compounds with BLM helicase inh-1; hit rate 40% among 220; BLM DNA unwinding, fluorescence quenching, biochemical;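 also: strand separation dequenches TAMRA so unwinding raises red fluorescence; series mostly up to about 69 µM; % is scaled to controls: 0 for no effect and ±100 for the full control effect; nearly all actives have a fitted effect of over 45% in size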
RECQ1 inh conf: confirmation of human RECQ1 helicase inhibitors; shares compounds with RECQ1 inh-1; RECQ1 helicase DNA unwinding, fluorescence; Potency, µM (doses to about 229 µM), without a hit: at the top dose activity change, negative = inhibition, hits mostly inhibitors; hit rate 28% among 610; also: % is scaled to controls: 0 for no effect and ±100 for the full control effect; nearly all actives have a fitted effect of over 45% in size
ADP FP counter: counter-screen for RECQ1 inhibitors: ADP displacement; AID 2711; hit rate 27% among 530; Potency, µM (highest dose often 228 µM), for the others: top-dose activity change, negative = inhibition, hits mostly inhibitors; ADP fluorescence polarization displacement counterscreen; shares compounds with RECQ1 inh-1; also: % is scaled to controls: 0 for no effect and ±100 for the full control effect; nearly all actives have a fitted effect of over 45% in size
RECQ1 inh-2: RECQ1 helicase inhibition confirmed, round 2; shares compounds with RECQ1 inh-1; recombinant RECQ1 DNA unwinding, red fluorescence; Potency, µM (titrated, usually from 119 µM), for inactives: at the highest dose activity, negative = inhibition, most hits filed as inhibitors; hit rate 15% among 1,100; also: % is scaled to controls: 0 for no effect and ±100 for the full control effect; nearly all actives have a fitted effect of over 50% in size
L3MBTL1 inh-2: validation of human L3MBTL1 methyl-lysine binding inhibitors; shares compounds with L3MBTL1 inh-1; L3MBTL1 methyl-lysine binding inhibition, biochemical qHTS; Potency, µM, usual class: inhibitors; hit rate 91% among 500; AID 540279; also: nearly all actives have a fitted effect of over 70% in size
L3MBTL1 ctr: counter-screen for L3MBTL1 inhibitors: AlphaScreen signal interference. 500 tested, under 10 active. shares compounds with L3MBTL1 inh-1. Potency, µM (highest dose often 57.1 µM), inactives show at the highest dose activity change, negative = inhibition, most hits filed as inhibitors. AlphaScreen counterscreen, signal inhibition; also: 0% is about no effect
WRN helicase inh-2: WRN helicase inhibition, cherry-pick retest | shares compounds with WRN helicase inh-1 | WRN helicase DNA unwinding, fluorescence kinetic | Potency, µM (titrated, usually from 57.1 µM), without a hit: top-dose activity, negative = inhibition, usual class: inhibitors | hit rate 63% among 610 | AID 720497; also: nearly all actives have a fitted effect of over 65% in size
TO DNA binding: DNA binding via thiazole orange displacement | shares compounds with WRN helicase inh-1 | thiazole orange DNA binding displacement, fluorescence | Potency, µM (highest dose often 57.1 µM), for inactives: at the top dose activity change, negative = inhibition, usual class: inhibitors | hit rate 10% among 610;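 also: drop in dye fluorescence marks compound binding to DNA; % is scaled to controls: 0 for no effect and ±100 for the full control effect; nearly all actives have a fitted effect of over 60% in size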
BLM helicase inh-2: BLM helicase inhibition, WRN selectivity check; shares compounds with WRN helicase inh-1; Recombinant BLM helicase DNA unwinding, red fluorescence; Potency, µM (top dose mostly 57.1 µM), without a hit: at the highest dose activity change, negative = inhibition, usual class: inhibitors; hit rate 60% among 610; AID 720503; also: nearly all actives have a fitted effect of over 60% in size
Active calls of the source: *; i = inactive; ? = inconclusive; · = no result shown; [ ] = remark or other dose. Calls follow the shape of the dose curve; as a rule, active = well fitted curve in the direction sought with a large enough effect; inconclusive = small, poorly fitted or top-dose-only effect, or another doubt; inactive = no such curve, though single readings can be large; an effect the other way counts as inactive or inconclusive. Potency is read from the fitted curve at half-maximal effect.

SMILES | RECQ1 inh-1 | WRN helicase inh-1 | L3MBTL1 inh-1 | BLM helicase inh-1 | APE1 inh-1 | DNA dye displace | Endo IV inh | APE1 inh-2 | APE1 FP | RECQ1 inh conf | ADP FP counter | WRN helicase inh-2 | TO DNA binding | BLM helicase inh-2 | others
O=C1NN(c2ccccc2)C(=O)/C1=C/c1ccc(-c2ccc(Cl)c(C(=O)O)c2)o1 | ? | 35µM* | · | -11% | 13µM* | ? | -4% | 22µM* | ? | · | · | 19µM* | -18% | ?
Cc1cccc(N2NC(=O)/C(=C/c3ccc(-c4ccc(Cl)c(C(=O)O)c4)o3)C2=O)c1 | ? | 40µM* | · | -12% | 18µM* | -14% | 2% | ? | 1% | · | · | 9.6µM* | ? | 9.6µM*
CCOc1ccc(CN(C(=O)/C=C/c2ccco2)C2CCS(=O)(=O)C2)cc1 (stereo unspecified) | · | 2% | · | -10% | 3% | · | · | · | · | · | · | · | · | ·
O=C(O)CCC(=O)N1N=C(c2ccco2)CC1c1ccco1 (stereo unspecified) | · | -2%[11.6 µM] | -3% | -5% | -29% | · | · | · | · | · | · | · | · | ·
O=C(O)CCc1nn2c3ccccc3n(CC(=O)c3cccs3)c2nc1=O | 2% | 5% | · | -4% | -2% | · | · | · | · | 7% | -4% | · | · | ·
O=C(/C=C/c1ccco1)Nc1ccc(Cl)c(S(=O)(=O)N2CCOCC2)c1 | i | -4% | -10% | -2% | -2% | · | · | · | · | · | · | · | · | ·
O=C(CCCN1C(=O)/C(=C/c2ccco2)SC1=S)Nc1ccccc1C(=O)O | 8.9µM* | 32µM* | 7.1µM* | 9% | 20µM* | -10% | 119% | 13µM* | -30% | 28µM* | 50µM* | 19µM* | -15% | 24µM* | L3MBTL1 inh-2=3.4*;L3MBTL1 ctr=0%
CCc1cc(=O)oc2cc(C)c(CN3CCCC3)c(O)c12 | 7.1µM* | 32µM* | 4µM* | 11µM* | 13µM* | -1% | 0% | ? | ? | 50µM* | 72%[91.9 µM] | 15µM* | 24µM* | 3.8µM* | BLM inh=?;RECQ1 inh-2=?
COc1ccc(Br)cc1/C=c1\sc2nc(-c3ccco3)nn2c1=O | 8.9µM* | 35µM* | 7.9µM* | -25% | 28µM* | ? | 6% | ? | -14% | 20µM* | ? | 17µM* | 19µM* | 7.6µM*
O=C(O)CSc1cc(C(=O)c2ccccc2O)cn2c(=O)c3c4c(sc3nc12)CCCC4 | 2% | 45µM* | · | 25µM* | ? | -18% | ? | 4µM* | ? | · | · | 9.6µM* | ? | 3.4µM* | BLM inh=32µM*
O=C(O)c1ccc(-n2cccc2/C=C2/NC(=O)N(c3ccccc3)C2=O)cc1 | 25µM* | 35µM* | · | -2% | 2.5µM* | -3% | -11% | 4µM* | 13µM* | · | · | 15µM* | -8% | 7.6µM*
